Activity calls are given as the source filed them.
test: E. coli acrAB mutant growth effects, primary screen, E. coli filamentation inducers, strain DRC39, OD650, 24 h (AID 1178); conditions: higher = more signal, called active from +8 up or from −8 down;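 also: growth measured as culture turbidity by optical density at 650 nm; test concentration not given here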

Row | Compound | z-score
1 | COC(=O)C(CC#Cc1ccc2c(c1)[C@]1(C(=O)N2)[C@H](c2ccc(OCCO)cc2)N2[C@H](c3ccccc3)[C@H](c3ccccc3)OC(=O)[C@H]2[C@@H]1C(=O)O)C(=O)OC | 1.29 (inactive)
2 | COCCCNC(=O)[C@]1(Cc2ccccc2CN=[N+]=[N-])N=C(c2ccc(OCCCO)cc2)O[C@@H]1c1ccccc1CN=[N+]=[N-] | 0.445 (inactive)
3 | C=C(C(=O)CC[C@H](OC(=O)c1cccnc1)c1ccc(OCCO)cc1)C(C)C | -0.97 (inactive)
4 | CC(C)CNC(=O)[C@@]1(C)c2ccccc2C(=O)N(Cc2ccccc2)[C@H]1c1ccc(CO)cc1 | 0.165 (inactive)
5 | CC(C)(C)OC(=O)CC[C@]1(C(=O)O)COC(c2ccc(OCCCO)cc2)=N1 | -0.341 (inactive)
6 | COc1ccc([Si](C)(C)[C@@H]2[C@@H](CC(=O)N(CCO)Cc3ccccc3)O[C@]3(C(=O)N(Cc4ccc(N5CCOC5=O)cc4)c4ccccc43)[C@H]2C)cc1 | 1.16 (inactive)
7 | CCCCC=C[C@@H](NC(=O)CCc1ccccc1)c1ccccc1 | -0.0955 (inactive)
8 | C=C(/C(=C/C[C@@H](OC(=O)c1ccncc1)c1ccccc1OCCO)c1cnc2ccccc2c1)C(C)C | -0.328 (inactive)
9 | C=C(CCCC)/C(=C/C[C@@H](OC(=O)c1ccncc1)c1ccccc1OCCO)c1cc(C(=O)OC)ccc1OC | 0.275 (inactive)
10 | CC(C)N1C(=O)c2ccccc2[C@](C)(C(=O)O)[C@@H]1c1ccc(CO)cc1 | 0.0212 (inactive)
11 | COC(=O)[C@@]1(Cc2ccc(OC)cc2)[C@H]2c3cc(C(=O)N(C)C)n(Cc4cc(C)n(C)n4)c3C[C@H]2CN1C(=O)c1ccccc1 | -1.2 (inactive)

test: E. coli acrAB mutant growth effects, primary screen, E. coli filamentation inducers, strain DRC39, OD650, 48 h (AID 1179);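 also: screen aims at cell division blockers that make cells filament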; conditions: E. coli DRC39 delta-acrAB growth, higher = more signal, called active from +8 up or from −8 down

Row | Compound | z-score
12 | CN(C)C(=O)[C@@]1(CCS(=O)(=O)c2ccccc2)N=C(c2ccc(OCCCO)cc2)O[C@H]1c1ccccc1CN=[N+]=[N-] | 0.802 (inactive)
13 | Cc1ccc(S[C@]2(C(=O)NCc3ccccc3)CC(=O)N(C3Cc4ccccc4C3)[C@@H]2c2ccc(CO)cc2I)cc1 | 1.52 (inactive)
14 | C=C(C)[C@@H]1CC=C(C(O)C2C=CC3C(=O)N(C4CCCCC4)C(=O)C3N2Nc2ccc(OC)cc2)CC1 (some centres not stated) | -0.0015 (inactive)
15 | CC(C)(C)N1CC=CC23O[C@@H]4C=CCCOC(=O)C4[C@H]2C(=O)N(CCCO)[C@@H]3C1=O (some centres not stated) | -1.27 (inactive)
16 | CN(C)C(=O)[C@]1(Cc2ccccc2N=[N+]=[N-])N=C(c2ccc(OCCCO)cc2)O[C@@H]1c1ccccc1CN=[N+]=[N-] | 0.7 (inactive)
17 | COC(=O)[C@@]1(Cc2ccc(OC)cc2)[C@H]2c3cc(C(=O)N4CCCC4)n(Cc4ccc(C)o4)c3C[C@H]2CN1C(=O)c1ccccc1 | -0.726 (inactive)
18 | [N-]=[N+]=NCc1ccccc1C[C@]1(C(=O)NCCN2CCOCC2)N=C(c2ccc(OCCCO)cc2)O[C@H]1c1ccccc1 | 0.535 (inactive)
19 | CCCCCCC#C[Si](O[C@H](c1ccccc1)c1cn(Cc2cccc(Cl)c2)nn1)(C(C)C)C(C)C | 1.19 (inactive)
20 | COCCOC(=O)N1C(=O)[C@@]2(c3cc(C#CC4(O)CCCCCC4)ccc31)[C@H](C(=O)N1CCN(c3ncccn3)CC1)[C@H]1C(=O)O[C@H](c3ccccc3)[C@H](c3ccccc3)N1[C@@H]2c1ccc(O)cc1 | 0.37 (inactive)
21 | COc1ccc(C(=O)Nc2ccc3c(c2)[C@]2(O[C@@H](CCO)[C@H]([Si](C)(C)c4ccc(OC)cc4)[C@H]2C)C(=O)N3Cc2ccccc2)cc1 | -0.167 (inactive)
22 | COc1ccc([Si](C)(C)[C@@H]2[C@@H](CCO)O[C@]3(C(=O)N(Cc4ccccc4)c4ccc(N5CCCCC5=O)cc43)[C@H]2C)cc1 | -0.18 (inactive)
23 | C#CCNS(=O)(=O)N(C)C | 0.56 (inactive)
24 | COCCCNC(=O)[C@]1(CCS(=O)(=O)c2ccccc2)N=C(c2ccc(OCCCO)cc2)O[C@@H]1c1ccccc1 | 0.607 (inactive)
25 | CC(=O)NCCCC[C@@H]1NC(=O)[C@@H]2C[C@H](C(=O)NCCCC[N+](C)(C)C)[C@H](c3cccc(OCCO)c3)N2C1=O | -0.629 (inactive)
26 | CCCC[C@@H](O)C1=C(COc2ccccc2)Cn2c(=O)n(-c3ccccc3)c(=O)n2[C@H]1CO | 0.0244 (inactive)
27 | C=CCOC(=O)[C@H]1[C@@H]2C(=O)O[C@@H](c3ccccc3)[C@@H](c3ccccc3)N2[C@@H](c2ccc(OCCOC(=O)[C@H]3C[C@H]4C(=O)N[C@@H](CCCCN(C)C)C(=O)N4[C@H]3c3ccc(O)cc3)cc2)[C@]12C(=O)Nc1ccccc12 | -0.739 (inactive)
28 | C=CCNC(=O)[C@H]1[C@@H]2C(=O)O[C@@H](c3ccccc3)[C@@H](c3ccccc3)N2[C@@H](c2ccc(OCCO)cc2)[C@]12C(=O)N(C(=O)OCCOC)c1ccc(C#CC3=CCCCC3)cc12 | 0.215 (inactive)
29 | COC(=O)[C@@]1(Cc2ccccc2)[C@H]2c3cc(C(=O)N4CCCC4)n(Cc4ccc(OC(F)(F)F)cc4)c3C[C@H]2CN1C(=O)c1ccccc1 | -0.439 (inactive)

Row | Compound | z-score
30 | COc1ccc([Si](C)(C)[C@H]2[C@H](CCn3cc(CCO)nn3)O[C@@]3(C(=O)N(Cc4cccc(N5C(=O)c6cccc7cccc5c67)c4)c4ccccc43)[C@@H]2C)cc1 | 1.74 (inactive)
31 | COC(=O)[C@@]1(Cc2ccc(F)cc2)[C@H]2c3cc(C(=O)N4CCCC4)n(Cc4ccccc4)c3C[C@H]2CN1C(=O)c1ccccc1 | -0.406 (inactive)
32 | CCC[C@@H]1C[C@@]1(CCC)[C@@H](NC(=O)c1ccco1)c1ccc(Cl)cc1 | 0.105 (inactive)
33 | C[C@@]1([C@@H](NC(=O)c2cccs2)c2ccc(-c3ccccc3)cc2)C[C@H]1C1CCCCC1 | -0.483 (inactive)
34 | O=C1O[C@H](c2ccccc2)[C@H](c2ccccc2)N2[C@H]1[C@@H](C(=O)N1CCN(c3ncccn3)CC1)[C@]1(C(=O)Nc3ccc(C#CCCO)cc31)[C@H]2c1ccccc1OCCO | 0.614 (inactive)
35 | C=C(COC)C(=O)CC[C@H](OC(=O)c1ccccc1-c1ccccc1C(=O)O)c1ccc(CO)o1 | -0.399 (inactive)
36 | COCC(=C=CC[C@@H](O)c1ccccc1OCCO)C[C@@H](O)c1ccccn1 | -0.268 (inactive)
37 | COC(=O)C(CC#Cc1ccc2c(c1)[C@]1(C(=O)N2)[C@H](c2ccc(OCCO)cc2)N2[C@H](c3ccccc3)[C@H](c3ccccc3)OC(=O)[C@H]2[C@@H]1C(=O)O)C(=O)OC | 1.33 (inactive)
38 | COCCCNC(=O)[C@]1(Cc2ccccc2CN=[N+]=[N-])N=C(c2ccc(OCCCO)cc2)O[C@@H]1c1ccccc1CN=[N+]=[N-] | 0.0972 (inactive)
39 | C=C(C(=O)CC[C@H](OC(=O)c1cccnc1)c1ccc(OCCO)cc1)C(C)C | -0.899 (inactive)
40 | CC(C)CNC(=O)[C@@]1(C)c2ccccc2C(=O)N(Cc2ccccc2)[C@H]1c1ccc(CO)cc1 | -0.185 (inactive)
41 | CC(C)(C)OC(=O)CC[C@]1(C(=O)O)COC(c2ccc(OCCCO)cc2)=N1 | -0.447 (inactive)
42 | COc1ccc([Si](C)(C)[C@@H]2[C@@H](CC(=O)N(CCO)Cc3ccccc3)O[C@]3(C(=O)N(Cc4ccc(N5CCOC5=O)cc4)c4ccccc43)[C@H]2C)cc1 | 0.307 (inactive)
43 | CCCCC=C[C@@H](NC(=O)CCc1ccccc1)c1ccccc1 | -0.169 (inactive)
44 | C=C(/C(=C/C[C@@H](OC(=O)c1ccncc1)c1ccccc1OCCO)c1cnc2ccccc2c1)C(C)C | -0.805 (inactive)
45 | C=C(CCCC)/C(=C/C[C@@H](OC(=O)c1ccncc1)c1ccccc1OCCO)c1cc(C(=O)OC)ccc1OC | 0.223 (inactive)
46 | CC(C)N1C(=O)c2ccccc2[C@](C)(C(=O)O)[C@@H]1c1ccc(CO)cc1 | 0.421 (inactive)
47 | COC(=O)[C@@]1(Cc2ccc(OC)cc2)[C@H]2c3cc(C(=O)N(C)C)n(Cc4cc(C)n(C)n4)c3C[C@H]2CN1C(=O)c1ccccc1 | -1.29 (inactive)

Source: PubChem BioAssay
